Rows were chosen to be rich in hits. Some 0.78% of all compounds tested hit in one or more screens of this group.
RXFP1 ag: qHTS Assay for Agonists of the Relaxin Receptor RXFP1 | Relaxin receptor 1 (Homo sapiens), Q9HBX9 | HEK293T-RXFP1 cAMP TR-FRET, 30 min; response scale: percent of porcine relaxin response, buffer zero | Potency, µM (highest dose often 57.5 µM), for the others: at the top dose activation, most hits filed as activators | 0.3% of 370,000 active; note: potency is the fitted concentration of half-maximal effect; % is set by controls: 0 for no effect and ±100 for the full control effect; nearly all actives have a fitted effect of over 60% in size
Target sequence (Q9HBX9 whole entry, looked up): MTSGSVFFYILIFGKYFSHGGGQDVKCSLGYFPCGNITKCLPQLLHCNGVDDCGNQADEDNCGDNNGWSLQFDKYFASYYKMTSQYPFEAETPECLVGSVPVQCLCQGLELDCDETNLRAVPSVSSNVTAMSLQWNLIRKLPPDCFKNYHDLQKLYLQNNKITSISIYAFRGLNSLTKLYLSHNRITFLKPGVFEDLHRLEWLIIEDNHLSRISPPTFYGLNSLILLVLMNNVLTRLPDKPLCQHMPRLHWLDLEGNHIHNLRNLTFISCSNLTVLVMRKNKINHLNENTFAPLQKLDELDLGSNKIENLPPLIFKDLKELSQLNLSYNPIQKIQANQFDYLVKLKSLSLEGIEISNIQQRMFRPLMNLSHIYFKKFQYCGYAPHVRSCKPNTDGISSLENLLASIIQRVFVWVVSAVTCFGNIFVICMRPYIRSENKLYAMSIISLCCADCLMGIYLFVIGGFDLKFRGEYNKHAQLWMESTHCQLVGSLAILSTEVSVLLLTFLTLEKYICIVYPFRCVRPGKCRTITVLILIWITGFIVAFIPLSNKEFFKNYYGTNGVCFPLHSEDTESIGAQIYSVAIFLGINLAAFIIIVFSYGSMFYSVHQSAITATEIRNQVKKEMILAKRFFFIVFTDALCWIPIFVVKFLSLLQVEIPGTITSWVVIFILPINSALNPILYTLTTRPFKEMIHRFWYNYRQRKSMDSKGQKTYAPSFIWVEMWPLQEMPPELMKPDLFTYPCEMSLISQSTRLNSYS
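HEK293 cells stably expressing RXFP1, treated 30 min at 37C with compounds plus PDE4 inhibitor Ro 20174; cAMP measured by HTRF TR-FRET. Normalized to buffer and 29 nM porcine relaxin; EC50 by Hill fit.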
IL2 activator: qHTS of IL-2 Activators. activation, % (series mostly up to about 46 µM). IL-2 activation reporter assay, cell-based qHTS; stimulated with anti-CD3/CD4/CD28 beads; in transgenic mouse T cells. 0.065% of 360,000 active; in the data active = activation above about 50%; inconclusive = mostly about 30% to 49%; note: 0% is about no effect
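Readout is EGFP and DsRed signal by fluorescent plate cytometry after 18 h at 37 degrees C. Transgenic mouse T cells (750/well) received compound for 60 min before bead stimulation (anti-CD3, anti-CD4, anti-CD28); memory T cells served as non-tolerant control.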
miR-21 reporter: qHTS Assay for Modulators of miRNAs and/orActivators of miR-21; HeLa miR-21 FLuc reporter, luciferase, 48 h; 340,000 tested, under 10 active; Potency, µM (series often up to 38.3 µM), without a hit: at the highest dose activity change, positive = activation, usual class: activators; AID 2288, 2010;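 note: % of control where 0% means no effect; miR-21 action dims this reporter so a rising signal means less miR-21 action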
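HeLa miR-21-FLuc reporter line, endogenous miR-21; 2000 cells/well in DMEM/10% FBS; compound titration up to ~40uM final, 48 h, 37 degree Celsius; luciferase detection reagent, 15 min lysis, CCD luminescence.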
PINK1 expr mod: A Quantitative High throughput Screen to Identify Chemical Modulators of PINK1 Expression | PINK1 immunofluorescence, high-content cytometry, 24 h | Potency, µM (highest dose often 76.6 µM), inactives show at the highest dose activation (PINK1 increase), most hits filed as activators | 0.2% of 410,000 active; active = well fitted activation curve with a large enough effect; inconclusive = small, poorly fitted or top-dose-only effect; cell line not stated here; note: potency is the fitted concentration of half-maximal effect; % of control where 0% means no effect; nearly all actives have a fitted effect of over 65% in size
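Measures PINK1 amount and localization on or inside mitochondria by immunofluorescence. Stable cells get compounds at 5 concentrations for 24 hours before fixation and staining; CCCP controls included.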
RXFP1 antag: qHTS Assay for Antagonists of the Relaxin Receptor RXFP1 | Relaxin receptor 1 (Homo sapiens), Q9HBX9 | HEK293-RXFP1, relaxin-stimulated cAMP HTRF, 30 min; active compounds read low | activity change, negative = inhibition, % at 57.5 µM | 0.59% of 350,000 active;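 active = activity change of -60% or lower, but not beyond a set lower limit; inconclusive = change between -60% and -40%, or beyond the set limit; inactive = change above -40%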; note: % is set by controls: 0 for no effect and ±100 for the full control effect
TCR act: Activators of T cell receptors: qHTS campaign; Potency, µM (titrated, usually from 9.22 µM), for the others: at the top dose activation of IL-2 secretion, most hits filed as activators; primary human leukocytes, anti-CD3, IL-2 HTRF, 48 h; 330,000 tested, under 10 active; note: % of control where 0% means no effect
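Readout: HTRF IL-2, Eu-cryptate/d2 antibody pair, 320nm excitation, 665nm emission. Stimulus: a-CD3 beads, no co-stimulation. Cells: primary human leukocytes. Exposure: 48 hr with compound.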
An asterisk follows results filed as active; ? = inconclusive; nt = no result given; [ ] = remark or other dose. Unless noted, calls come from the whole dose curve; as a rule, active = well fitted curve in the direction sought with a large enough effect; inconclusive = small, poorly fitted or top-dose-only effect, or another doubt; inactive = no such curve, though single readings can be large; an effect the other way counts as inactive or inconclusive.

SMILES	RXFP1 ag	IL2 activator	miR-21 reporter	PINK1 expr mod	RXFP1 antag	TCR act
O=C(NCC1CCC2(CCN(Cc3cc4ccccc4o3)CC2)O1)c1ccccc1 (stereo not given)	nt	nt	nt	4%	nt	nt
Oc1ccc(O)c(Cc2nc3ccccc3s2)c1	-3%	0	5%	5%	-77*	5%
COCC(=O)Nc1cc(C(=O)N[C@H]2CCCCNC2=O)c2c(c1)nc(-c1ccncc1)n2C	nt	nt	nt	0%	nt	nt
CCN(CC)c1ccc(/C=N/N2CC(=O)NC2=S)cc1	4%	1	nt	40µM*	3	-6%
Cn1nc(C(=O)NCCN2Cc3ccccc3OC(c3ccsc3)C2)c2ccccc2c1=O (stereo not given)	nt	nt	nt	2%	nt	nt
CCN1CCCC1CNC(=O)c1ccc2c(c1)N(Cc1ccccc1F)C(=O)c1ccccc1S2(=O)=O (stereo not given)	-1%	-3	2%	0%	-100*	1%
CC(C)(C)c1csc(NNC(=O)c2ccc(Cl)cc2)n1	0%	-1	-2%	0%	-95*	4%
Cc1ccc2nc(-c3ccccc3C)c(CN(CC3CCCO3)C(=O)c3cccs3)cc2c1 (stereo not given)	nt	nt	nt	1%	nt	nt
CCn1cc(C(=O)NC(C)C23CC4CC(CC(C4)C2)C3)cn1 (stereo not given)	1%	1	-10%	2%	-5	18%[46.1 µM]
Cc1cccc(CC(Cc2nc3ccccc3[nH]2)c2nc3ccccc3[nH]2)c1 (stereo not given)	-2%	0	19%	?	-15	11%
Cc1cc(Cl)ccc1OCC(=O)N(Cc1ccco1)Cc1ccccc1F	0%	nt	9%	2%	-61*	nt
O=C(c1ccccc1)N1CCC(c2nc(-c3ccc(S(=O)(=O)N4CCOCC4)cc3)no2)CC1	1%	1	16%	1%	-33	-12%
C/C(=C\c1ccco1)CN1CCOc2ccc(CN3CCC(Oc4cccnc4)CC3)cc2C1	nt	nt	nt	-1%	nt	nt
CCOC(=O)c1cc(=O)c2c(OCC(COc3cccc4oc(C(=O)OCC)cc(=O)c34)OC(=O)[C@@H](N)CCCCN)cccc2o1	nt	nt	nt	nt	34	nt
COCCCn1c(=S)[nH]c2sc3c(c2c1=O)CCCS3	16µM*	-1	-37%	0%	-2	2%
CCC(C(=O)NCCCN1CCOCC1)n1c2ccccc2c2nc(=O)cc(C)n21 (stereo not given)	0%	-2	-2%	-1%	-70*	-2%
Cc1ccc(C(=O)N(Cc2cc3cc4c(cc3nc2N2CCOCC2)CCC4)CC2CCCO2)s1 (stereo not given)	nt	nt	nt	-1%	nt	nt
CCc1ccc(CN(Cc2ccco2)C(=O)COc2ccc(Cl)cc2C)cc1	0%	nt	18%	2%	-69*	nt
COc1ccc(Cl)cc1NC(=O)c1c(NCc2ccc(C)o2)sc2c1CCCC2	1%	nt	-1%	1%	-61*	nt
O=C(Nc1cc(Cl)ccc1O)c1snnc1-c1ccccc1	3%	-3	25%	11µM*	-3	-1%
Nc1nc(N)c(-c2cccc(C(F)(F)F)c2)c(Cc2cccc(C(F)(F)F)c2)n1	nt	0	nt	-1%	-93*	-2%
COc1ccc(N(Cc2cccs2)C(=O)COc2cc(C)c(Cl)c(C)c2)cc1	-2%	nt	8%	?	-69*	nt
Cc1ccc2nc3sc(C(=O)NCc4ccco4)c(N)c3cc2c1	-4%	167*	-62%	?	-12	-7%[46.1 µM]
Cn1c(=O)c2c(nc(Cc3ccc(N)cc3)n2C)n(C)c1=O	16µM*	0	5%	2%	-2	2%
COc1ccc(CN2CCCC(Cn3cc(C(=O)N4CCCC4)nn3)C2)c(O)c1 (stereo not given)	nt	nt	nt	1%	nt	nt
SMILES	RXFP1 ag	IL2 activator	miR-21 reporter	PINK1 expr mod	RXFP1 antag	TCR act
CCn1c(-c2ccccc2F)nc2cc(NC(C)=O)cc(C(=O)N(C)Cc3ccccn3)c21	nt	nt	nt	0%	nt	nt
CCN(CC)S(=O)(=O)c1ccc(Cl)c(NC(=O)CSc2cccc[n+]2[O-])c1	25µM*	3	-2%	0%	-1	1%
CC(C)(Oc1ccc(Cl)cc1)C(=O)OCCCOC(=O)C(C)(C)Oc1ccc(Cl)cc1	nt	nt	nt	nt	-23	nt
COc1ccccc1C=NNc1ccc([N+](=O)[O-])cn1	nt	73*	nt	?	-3	-3%
CC(C)c1c(C(=O)NCC(C)(C)N2CCOCC2)cnn1-c1nccc(-c2cccs2)n1	nt	nt	nt	-1%	nt	nt
O=C(NCc1ccco1)/C(=C/c1ccc(C(F)(F)F)cc1)c1nc2ccccc2[nH]1	3%	-2	-46%	2%	-8	-3%[46.1 µM]
O=C(COC(=O)/C=C/c1ccc([N+](=O)[O-])cc1)Nc1ccc2[nH]c(=O)[nH]c2c1	0%	-5	nt	4%	-69*	6%
CCOc1ccc(C(=O)c2cn(CC(=O)Nc3ccc(F)cc3)c3cc4c(cc3c2=O)OCO4)cc1	10%	nt	3%	3%	nt	nt
Cc1ccc(N/C=C/c2onc(C)c2[N+](=O)[O-])cc1	2%	0	-66%	6%	6	9%
Cc1ccc(CN2CCN(CC(=O)NCc3ccccc3)CC2)cc1	1%	-4	-4%	0%	-99*	-2%
CC(C)NC(=O)[C@@H]1C[C@@H](Sc2nc3ccccc3[nH]2)CN1C1Cc2ccccc2C1	nt	nt	nt	-1%	nt	nt
Cc1ccc(-c2csc(NS(=O)(=O)c3cccc(F)c3)n2)o1	nt	0	nt	-1%	-75*	2%[46.1 µM]
O=C(NCCSc1c[nH]c2ccccc12)c1ccc(Br)o1	0%	-4	-10%	-1%	-10	1%[46.1 µM]
COc1ccc(-c2cc(-c3cc(C)ccc3O)[nH]n2)cc1	1%	-1	-60%	-1%	-100*	4%
CC(=O)c1sc(N/N=C\c2c(O)ccc3ccccc23)nc1C	nt	3	nt	11%	-82*	-2%
COc1ccccc1C(=O)Nc1ccc2oc(-c3cccc4c(Br)cccc34)nc2c1	10µM*	nt	-2%	-1%	14	nt

From PubChem
